# Screens deposited in PubChem by National Center for Advancing Translational Sciences (NCATS).
# BRCA1 expr up: qHTS Assay to Identify Small Molecule Activators of BRCA1 Expression; 380,000 tested, 1.1% active; MCF7-BRCA1-FFLuc reporter, luminescence, 48 h; response scale: scaled: vehicle 0%, 10 µM genistein 100%; AID 624202, 2012; Potency, µM (titrated, usually from 46.1 µM), usual class: activators; further: nearly all actives have a fitted effect of over 80% in size
#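 Using MCF7 cells harboring a BRCA1 firefly luciferase reporter, plated 2 h before compound pinning, the screen measured luminescence after 48 h incubation. Responses were normalized to DMSO and 10 microM genistein, then fitted for concentration-effect.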
# Giardia kill: Small Molecules that selectively kill Giardia lamblia: qHTS. AID 540267, 2011. 340,000 tested, 0.15% active. activity change, % at 7.66 µM, hits read low. Giardia lamblia trophozoite viability; in the data active means activity change below about -80%; inconclusive means between about -30% and that limit;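 further: parasites exposed to compound for two days anaerobically before the ATP read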
#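 Anaerobic 48 hrs incubation at 37 deg C of 100 trophozoites/well with test compounds; ATPLite 1-Step luminescence, 15-30 min RT, reports cellular ATP as viability.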
# ELG1 repair inh: qHTS screen for small molecules that inhibit ELG1-dependent DNA repair in human embryonic kidney (HEK293T) cells expressing luciferase-tagged ELG1 | 330,000 tested, 2.3% active | Potency, µM (doses to about 46.1 µM), hits mostly inhibitors | HEK293T ELG1-luciferase reporter, luminescence, 16 h; DNA damage induced by 5-fluorouridine; further: nearly all actives have a fitted effect of over 55% in size
#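 In this reporter screen, reduction of luminescence relative to DMSO vehicle indicated activity. Compounds and 5-fluorouridine were added together to 2,000 cells per well, incubated for 16 hr at 37 °C, then developed with ONE-Glo.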
# RORg inh: qHTS for inhibitors of ROR gamma transcriptional activity; Nuclear receptor ROR-gamma (Mus musculus), P51450; Potency, µM (titrated, usually from 53.6 µM), hits mostly inhibitors; Drosophila S2 Gal4-RORgamma UAS-luciferase reporter, 20 h; 310,000 tested, 5.4% active; further: nearly all actives have a fitted effect of over 60% in size
# Target sequence (P51450 whole entry, looked up, the tested form may be a part): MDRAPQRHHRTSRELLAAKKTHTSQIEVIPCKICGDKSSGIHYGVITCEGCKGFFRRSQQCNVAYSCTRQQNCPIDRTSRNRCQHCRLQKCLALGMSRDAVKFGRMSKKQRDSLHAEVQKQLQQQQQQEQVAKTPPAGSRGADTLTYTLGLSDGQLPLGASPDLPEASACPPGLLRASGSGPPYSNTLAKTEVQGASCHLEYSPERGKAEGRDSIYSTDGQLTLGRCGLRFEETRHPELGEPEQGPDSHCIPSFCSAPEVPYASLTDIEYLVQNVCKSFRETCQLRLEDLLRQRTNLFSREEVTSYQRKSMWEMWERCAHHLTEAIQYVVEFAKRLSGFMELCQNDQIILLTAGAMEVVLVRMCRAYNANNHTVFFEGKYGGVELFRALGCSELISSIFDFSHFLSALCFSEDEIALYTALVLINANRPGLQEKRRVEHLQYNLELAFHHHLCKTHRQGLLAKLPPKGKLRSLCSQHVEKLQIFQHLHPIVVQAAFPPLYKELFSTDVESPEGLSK
#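 Read-out: Photinus luciferase luminescence; inhibitors lower reporter signal. Insect Schneider cells with Gal4-ROR gamma fusion under metallothionein promoter, UAS reporter; 700 uM final copper sulfate induction, 20 hr, ambient temperature.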
# Gal4-VP16 FLuc: VP16 counterscreen qHTS for inhibitors of ROR gamma transcriptional activity; Drosophila S2 Gal4-VP16 UAS-luciferase, luminescence, 20 h; Potency, µM (top dose mostly 53.6 µM), actives largely listed as inhibitors; 310,000 tested, 3.5% active; AID 2546, 2010;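 further: Gal4-VP16 expression switched on by copper sulfate through the metallothionein promoter; nearly all actives have a fitted effect of over 50% in size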
# p53 reactivator: qHTS assay for re-activators of p53 using a Luc reporter | H1299 p53-A138V BP100-luciferase reporter, luminescence, 24 h | 320,000 tested, 0.063% active | AID 504706, 2011 | Potency, µM (doses to about 92.2 µM), usual class: activators; further: nearly all actives have a fitted effect of over 45% in size
#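 H1299 (p53-null), stable ts p53-A138V + BP100-Luc; 1000 cells/well, Opti-MEM/10% FBS; cpd 4 pt, 1:5; 24 h, 37 deg C, 5% CO2; detection reagent 10 min RT; luminescence.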
# A number is an active result; – = inactive; ? = inconclusive; · = no result shown; [ ] = dose if it differs, or a comment. A selection: hits, their analogues and other compounds. The true share with any hit is near 7.6%. Unless noted, the call rests on the fitted dose curve; in most records, active means well fitted curve in the direction sought with a large enough effect; inconclusive means small, poorly fitted or top-dose-only effect, or another doubt; inactive means no such curve, though single readings can be large; an effect the other way counts as inactive or inconclusive.
SMILES,BRCA1 expr up,Giardia kill,ELG1 repair inh,RORg inh,Gal4-VP16 FLuc,p53 reactivator
CCOc1cccc(OCCCCn2cnc3ccccc3c2=O)c1,–,–,–,–,–,–
Cc1ccc(NC(=O)CC2S/C(=N/N=C/c3ccco3)NC2=O)cc1Cl (configuration not stated),–,–,–,?,–[10 µM],–
O=C(NNc1nc2ccccc2nc1C(F)(F)F)c1ccccc1,–,–,–,7.94µM,15.8µM,–
O=C(Nc1ccc(-c2nc3ccccc3[nH]2)cc1)c1ccc2c(c1)OCO2,?,–,?,?,11µM,–
Cc1cccc(N2CCN(C(=O)COc3ccc4c(C)cc(=O)oc4c3C)CC2)c1C,–,–,26µM,–,–,–
C=CCn1c(C)cc(C2=NNC(=Nc3ccc(C)cc3)SC2)c1C,–,–,?,–,–,–
O=C(NC(=S)Nc1ccccc1C(=O)O)c1ccc2ccccc2c1,–,–,–,–,–,–
COCCn1c(=S)[nH]c2ccccc21,–,–,–,?,–,–
COc1cccc(-c2c(C(=O)N/N=C/c3ccncc3)nnn2-c2nonc2N)c1,–,–,–,–,–,–
O=C1c2c(O)ccc([N+](=O)[O-])c2C(=O)c2c([N+](=O)[O-])ccc(O)c21,·,·,·,6.3µM,11µM,·
CCOc1ccc2nc(SC3CC(=O)N(c4ccc(OC)cc4)C3=O)sc2c1 (configuration not stated),–,–,?,15.8µM,?,–
COc1ccc(Cn2c(=O)[nH]c3cc(C(=O)N4CCN(c5ccccc5F)CC4)ccc3c2=O)cc1,–,–,–,–,–,–
CCC(C)(C)n1nnnc1CN1CCN(C(c2ccccc2)c2ccccc2)CC1,–,–,21µM,–,–,–
COC(=O)NC(=C(Cl)Cl)S(=O)(=O)c1ccccc1,–,–,·,10µM,18µM,·
CCN(CC(=O)Nc1ccc(OC)cc1)C(=O)CCc1nc2ccccc2c(=O)[nH]1,–,–,–,·,·,–
CCN(CC)CCn1c(NCc2ccc(C)o2)nc2ccccc21,–,–,–,0.5µM,–,–
Cc1csc(SCC(=O)c2c(N)n(CC(C)C)c(=O)n(C)c2=O)n1,–,–,18.4µM,–,–,–
CCN(CC)S(=O)(=O)c1cccc(C(=O)N/N=C/c2ccccc2OCC(=O)O)c1,–,–,–,–,–,–
CCOc1ccc(C(=O)NC(=S)Nc2ccccc2OC)cc1[N+](=O)[O-],–,–,–,7.1µM,?,–
COc1ccc(OCC(=O)NNC(=O)c2ccccn2)cc1,–,–,–,13µM,?,–
O=C(CSc1ccc(Cl)cc1)Nc1cccc(-c2nc3ccccc3[nH]2)c1,–,–,?,?,10µM,?
COC(=O)CN1C(=O)S/C(=C/c2ccc(N3CCCCC3)o2)C1=O,10µM,–,?,?,5µM,–
N#CC(=C=[N-])c1nc2ccccc2nc1-[n+]1cccc(NC(=O)c2ccc(F)cc2)c1,·,·,–,–,–,–
O=C1NC(=O)N(C2CCCCC2)CC1Br (configuration not stated),–,–,·,·,·,·
CCC(=O)N1CCC(NC(=O)Nc2ccc(OC(F)(F)F)cc2)CC1,–,–,?,·,·,–
O=C(COc1ccc2c3c(c(=O)oc2c1)CCC3)NCC1CCC(C(=O)O)CC1 (configuration not stated),–,–,–,–,–,–
CCN1C(=O)[C@H]2[C@H]3[C@H](O)[C@H](O)C/C(=N/O[C@@H](C)CN4CCCCc5nc(C)c(C)cc54)[C@@H]3CC[C@@H]2C1=O,·,·,·,–[10 µM],–[10 µM],·
CC(=O)C1=C(O)C(=O)N(c2cccnc2)C1c1ccc(Cl)cc1 (configuration not stated),–,–,–,–,–,?
COc1ccc(C2CC(=O)Nc3c2c(=O)n(C)c2nc4ccccc4n32)cc1 (configuration not stated),–,·,·,·,·,·
CN(C)c1ccc(NC(=S)NC(=O)/C=C/c2ccco2)cc1,–,–,–,14.1µM,–,–
